Screens from PubChem BioAssay.
Compounds with a hit are over-represented: about 2.2% of the library has one in this group of screens.
KLK7 zymogen act: proKLK7 zymogen activators, primary screen, biochemical, fluorescence intensity; Kallikrein-7 (Homo sapiens), P49862; purified proKLK7, EDANS-DABCYL substrate fluorescence; 100% is mature enzyme control, 0% vehicle; activation, % at 7 µM; 370,000 compounds, 0.9% hits; AID 652039, 2013;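 active = activation above the mean of all tested compounds plus 3 SD, computed per campaign excluding outliers beyond control limits, cut at about 13% in these data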
Target sequence (P49862 whole entry, looked up): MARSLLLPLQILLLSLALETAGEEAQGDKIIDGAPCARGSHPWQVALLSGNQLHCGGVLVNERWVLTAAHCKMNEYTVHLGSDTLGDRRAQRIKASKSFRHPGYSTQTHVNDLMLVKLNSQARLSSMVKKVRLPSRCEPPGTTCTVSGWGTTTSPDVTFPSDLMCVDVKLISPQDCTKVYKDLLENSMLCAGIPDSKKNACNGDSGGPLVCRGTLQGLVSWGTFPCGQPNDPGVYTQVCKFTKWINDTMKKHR
ADAM17 inh: ADAM17 inhibitors, primary screen, biochemical, QFRET; inhibition, % at 6.95 µM; recombinant ADAM17, EDANS/DABCYL FRET peptide cleavage; 370,000 compounds, 0.83% hits; Disintegrin and metalloproteinase domain-containing protein 17 (Homo sapiens), P78536; AID 720648, 2013;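 active = inhibition above the mean of compounds lying between control limits plus 3 SD, set per campaign, cut at about 8.5% in these data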
GC-A act: GC-A stimulated cGMP production enhancers – HEK293 GC-A cells, cGMP TR-FRET, EC30 ANP, primary screen. Atrial natriuretic peptide receptor 1 (Homo sapiens), P16066. 0% at EC30 ANP, 100% saturating ANP. activation, % at 10 µM. 370,000 compounds, 0.14% hits; in the data active = activation above about 40%
ADAM10 inh: human ADAM10 inhibitors, primary screen, biochemical, QFRET, HTS; 370,000 compounds, 0.62% hits; inhibition, % at 7 µM; AID 720582, 2013; recombinant ADAM10, EDANS/DABCYL FRET peptide cleavage, 3 h;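 active = inhibition above a per-campaign cutoff equal to the mean of compounds falling between control-based bounds plus 3 SD, cut at about 20% in these data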
NPR2 activator: human GC-B receptor activators, primary screen, HEK293 GC-B cells, cGMP TR-FRET, EC30 CNP; Atrial natriuretic peptide receptor 2 (Homo sapiens), P20594; activation, % at 10 µM; 0% at EC30 CNP, 100% saturating CNP; 370,000 compounds, 0.11% hits;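 active = activation at 10 µM reaching about 35% in either raw or pattern-adjusted values, limit read from the data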
ADAM10 confirm: human ADAM10 inhibitors, confirmation, biochemical, QFRET, triplicate | ADAM10 QFRET peptide cleavage, EDANS fluorescence | shares compounds with ADAM10 inh | 2,100 compounds, 1% hits | inhibition, % at 6.95 µM;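 active = inhibition above about 20% chosen separately for each screening run, limit read from the data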
ADAM17 counter: ADAM17 inhibitors, counter-screen for ADAM10 exosite inhibitor project, biochemical, QFRET, high throughput; ADAM17 QFRET peptide cleavage, EDANS fluorescence; shares compounds with ADAM10 inh; 2,100 compounds, 0.5% hits; inhibition, % at 6.95 µM;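 active = mean triplicate inhibition above the solvent-only control wells' mean plus 3 SD, cut at about 12% in these data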
ADAM10 counter: ADAM10 inhibitors, counter-screen for ADAM17 exosite inhibitor project, biochemical, FRET, human ADAM10; inhibition, % at 6.95 µM; 2,900 compounds, 47% hits; shares compounds with ADAM17 inh; recombinant ADAM10, EDANS/DABCYL FRET peptide cleavage, 3 h;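 active = mean inhibition over the triplicate runs exceeds the activity threshold set in the earlier primary screen, cut at about 20% in these data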
ADAM17 confirm: ADAM17 inhibitors, hit retest, confirmation, biochemical, QFRET peptide cleavage; AID 743257, 2014; shares compounds with ADAM17 inh; recombinant ADAM17, EDANS/DABCYL QFRET peptide cleavage; inhibition, % at 6.95 µM; 2,900 compounds, 65% hits;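 active = mean inhibition across replicates above the hit cutoff set in the primary screen, cut at about 8.5% in these data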
Large screens that a line does not name were inactive (follow-up assays come after a bar, where shown).

CCCCn1c(SCC(=O)NC(C)CC)nc2ccc(N3CCOCC3)cc2c1=O (stereo not given)	none
COc1ccc(CCNc2oc(COc3ccc(F)cc3)nc2C#N)cc1	ADAM17 inh 10, ADAM10 inh 24 | ADAM10 confirm inactive | ADAM17 counter inactive | ADAM10 counter 33 | ADAM17 confirm 18
Cn1cccc1C(=O)N1CCN(S(=O)(=O)c2ccc(C(C)(C)C)cc2)CC1	none
COc1ccc(NC(=O)CSc2nnc(-c3n[nH]c4c3CCC4)n2N)cc1OC	none
O=C(N/N=C/c1cccc(O)c1)c1cc(-c2ccccc2)nc2ccccc12	none
COC(=O)[C@]12C[C@H](CC(=O)N3CCN(C(=O)C4CC4)CC3)C(=O)N(CCc3ccc(OC)c(OC)c3)C1=C[C@H](C(C)(C)C)O[C@@H]2C	none
OC(c1ccccc1)(c1nc(-c2ccccc2)cs1)C(F)(F)F (stereo not given)	ADAM17 inh 8.8, ADAM10 inh 23 | ADAM10 confirm inactive | ADAM17 counter inactive | ADAM10 counter 33 | ADAM17 confirm 17
COc1ccc(NC(=O)c2cc(S(=O)(=O)N(Cc3ccccc3)c3ccccc3)ccc2Cl)cn1	ADAM17 inh 9.6, ADAM10 inh 20 | ADAM10 confirm inactive | ADAM17 counter inactive | ADAM10 counter 23 | ADAM17 confirm 12
O=C(OC12CCCN(C1)/C(=C/c1ccccc1)C2)c1ccccc1 (stereo not given)	none
COc1ccc(-n2c(=S)[nH]c3cc(C(=O)NCc4ccccc4)ccc3c2=O)c(OC)c1	ADAM17 inh 9.0, ADAM10 inh 24 | ADAM10 confirm inactive | ADAM17 counter inactive | ADAM10 counter inactive | ADAM17 confirm 10
CCCCCOC(=O)C1=C(C)N(C)C(=O)NC1c1cc(Br)c(O)c(OC)c1 (stereo not given)	ADAM17 inh 11, ADAM10 inh 20 | ADAM10 confirm inactive | ADAM17 counter inactive | ADAM10 counter inactive | ADAM17 confirm inactive
CC(C)(C)OC(=O)NCCCCCNC(=O)c1[nH]cnc1C(=O)Nc1ccc(Cl)cc1	ADAM17 inh 14, ADAM10 inh 31 | ADAM10 confirm inactive | ADAM17 counter inactive | ADAM10 counter 39 | ADAM17 confirm 22
S=C1Nc2ccccc2CS1	none
CCOC(=O)C(Cc1nc(OCc2ccccc2)cc(OCc2ccccc2)n1)=NO	ADAM17 inh 8.8, ADAM10 inh 28 | ADAM10 confirm inactive | ADAM17 counter inactive | ADAM10 counter 24 | ADAM17 confirm 12
C[C@H](NC(=O)c1nc[nH]c1C(=O)NCc1ccc(CNC(=O)OC(C)(C)C)cc1)c1ccccc1	ADAM17 inh 25, ADAM10 inh 54 | ADAM10 confirm inactive | ADAM17 counter inactive | ADAM10 counter 29 | ADAM17 confirm 16
CCOC(=O)NN1C(=O)c2ccccc2NC1c1ccc(N(C)C)cc1 (stereo not given)	none
O=C(N=C1N(CC2CC2)CC2(C=C3CCCCC3n3c(=O)n(-c4ccccc4)c(=O)n32)N1C(=O)OCc1ccccc1)c1ccccc1 (stereo not given)	none
CCc1ccc(/C=c2\s/c(=C\C(=O)C(C)(C)C)[nH]c2=O)cc1	ADAM17 inh 17, ADAM10 inh 33 | ADAM10 confirm inactive | ADAM17 counter inactive | ADAM10 counter 20 | ADAM17 confirm 17
COC(=O)[C@]12C[C@H](CC(=O)NCc3cccc(C(F)(F)F)c3)C(=O)N(Cc3cccc4ccccc34)C1=C[C@H](C(C)(C)C)O[C@@H]2C	none
C[C@H](CCC(=O)N(c1ccccc1)c1ccccc1)CC1CCCCC1	none
O=C(C1=C[C@H](c2csc3ccccc23)C[C@H](OCc2ccc(CO)cc2)O1)N1CCOCC1	ADAM10 inh 89 | ADAM10 confirm inactive | ADAM17 counter inactive
O=C(Nc1ccc2c(c1)OCO2)O[C@@H]1CC[C@@]23CCCN2C(=O)CCC[C@H]3C1	none (no result: KLK7 zymogen act)
COC(=O)C(NC(=O)c1ccccc1C)(Nc1ncc(S(=O)(=O)c2ccc([N+](=O)[O-])cc2)s1)C(F)(F)F (stereo not given)	ADAM17 inh 12, ADAM10 inh 33 | ADAM10 confirm inactive | ADAM17 counter inactive | ADAM10 counter inactive | ADAM17 confirm inactive
CNc1cncc(-c2cccc(C(C)=O)c2)n1	none
O=c1cn[nH]c2ccccc12	none
CCOc1ccc(C(=O)CCC(=O)Nc2ccc(C)c(S(=O)(=O)N3CCCCC3)c2)cc1	ADAM17 inh 9.1, ADAM10 inh 28 | ADAM10 confirm inactive | ADAM17 counter inactive | ADAM10 counter 27 | ADAM17 confirm 13
Cc1nn(Cc2ccccc2Cl)c2sc(C(=O)NCc3ccc4c(c3)OCO4)cc12	ADAM17 inh 12, ADAM10 inh 23 | ADAM10 confirm inactive | ADAM17 counter inactive | ADAM10 counter inactive | ADAM17 confirm 12
